# Results as given in PubChem BioAssay (NCI).
# The panel holds about 83,000 compounds, 20% with a hit somewhere; the sample as a whole holds those more often.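 The endpoint reported here, percent growth, reads 100 for growth as untreated, 0 for no net growth and -100 for all cells dead.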 Unmarked numbers belong to inactive results. Activity calls are given as the source filed them. How the source made its calls: active means growth percent below 10; inactive means the rest.
# System: HL-60(TB) leukemia
# Experiment: NCI-60 one-dose screen, 48 h (100 = growth as untreated, 0 = no growth, -100 = all killed)
# Settings: 10 µM unless noted
row,Structure (SMILES),growth
1,Cc1ccsc1/C=C/C1=NCCCN1C,126%
2,c1ccc(Cn2nc3c(c2-c2ccccc2)-c2oncc2CC3)cc1,92.2%
3,O=C(NCCCCCCCNC(=O)OCc1ccc2c(Cl)cc(Cl)c(O)c2n1)OCc1ccc2c(Cl)cc(Cl)c(O)c2n1,-45.9% (active)
4,COc1cc(/C=C2\C(=O)Nc3cc(C)c(O)cc32)cc(OC)c1OC,46.7%
5,N=C(N)c1ccc(-c2ccc(-c3ccc(-c4cccs4)s3)s2)cc1,100%
6,Cc1sc2nc(NCc3ccccc3)[nH]c(=O)c2c1C,22.4%
7,O=[n+]1ccn([O-])c2ccccc21,118%
8,CCOc1cccc(/C=N/NC(=O)c2cccc(Nc3ccnc(C(F)(F)F)c3)c2)c1O,14.1%
9,Oc1cc(Cl)ccc1Cc1ccc(Cl)cc1O,41.4%
10,CCN(CC)CCCC(C)Nc1cnc(C(=O)Nc2cc(C)cc3cccnc23)cn1 (stereo not given),76.8%
11,O=C1Cc2cc(O)ccc2O1,100%
12,COC(=O)c1ccc2c(c1)c1c(C)c3ccncc3c(C)c1n2C,32.5%
13,CC(C)=CC[C@@H]1CC2(CC=C(C)C)C(=O)C(OC3(C(=O)c4ccccc4)C(=O)C4(CC=C(C)C)C[C@@H](CC=C(C)C)C(C)(C)C(CC=C(C)C)(C4=O)C3=O)(C(=O)c3ccccc3)C(=O)C(CC=C(C)C)(C2=O)C1(C)C (stereo not given in full),-47.7% (active)
14,Nc1nc2ncc(CCNc3ccc(C(=O)O)cc3)nc2c(=O)[nH]1,58.2%
15,O=S(=O)(NCCNc1cc(-c2cn(-c3ccccc3)nc2-c2ccccc2)ccn1)c1cccc2ccccc12,36.4%
16,O=S(=O)(Oc1ccc(-c2ccc3sccc3c2)cc1)c1ccc(F)cc1,97.1%
17,COc1ccc2[nH]c(=O)c(/C=C/C(=O)c3ccccc3OC)cc2c1,-2.46% (active)
18,Cc1cc(-c2ccc(N=Nc3c(S(=O)(=O)O)cc4cc(S(=O)(=O)O)cc(O)c4c3O)c(C)c2)ccc1N=Nc1c(S(=O)(=O)O)cc2cc(S(=O)(=O)O)cc(O)c2c1O,119%
19,O=C(/C=C/c1ccccc1)n1c(-c2ccccc2)nc2ccccc21,101%
20,C=C1C(=O)O[C@H]2[C@H]1CC/C(COC(=O)/C=C\C(=O)NCc1ccc(Cn3c(=O)sn(CCCC)c3=O)cc1)=C\CC[C@@]1(C)O[C@@H]21,-45.6% (active)

row,Structure (SMILES),growth
1,Clc1cccc(C2Cc3cnccc3-c3[nH]c4ccncc4c32)c1 (stereo not given),25.3%
2,O=C(c1ccccc1)C(Br)[N+](=O)[O-] (stereo not given),62.3%
3,COc1cc(C(=O)n2nc(NCCCc3ccccc3)c3cc(N)ccc32)cc(OC)c1OC,69.5%
4,C[C@@H]1C=C2C(=O)O[C@@H]3CC[C@H](C1)[C@]23O,72.4%
5,NCC(=O)NS(=O)(=O)OC[C@H]1O[C@@H](n2cnc3c(N)ncnc32)[C@H](O)[C@@H]1O,-9.28% (active)
6,O=S(=O)(Nc1ccc(F)cc1F)c1ccc(-c2cnc(C3CC3)o2)cc1,1% (active)
7,COc1ccc(C2CC(c3ccc(OC)cc3O)=NN2c2ccc(S(N)(=O)=O)cc2)cc1 (stereo not given),-23.2% (active)
8,Cc1cc(Cl)cc(Cc2cc(Cl)cc(C)c2O)c1O,-27.9% (active)
9,Cc1cc(C)c2nc(C)c(C)[n+]([O-])c2c1,85.7%
10,O=C(Nc1cccnc1Nc1ccc(Cl)cc1)c1cn(Cc2ccc(F)cc2)nn1,109%
11,CC1CN(/N=C/c2ccc([N+](=O)[O-])o2)C(=N)O1 (stereo not given),99.8%
12,CC(NC(=O)c1ccccc1)C(=O)Nc1ccccc1 (stereo not given),107%
13,COc1ccc(C(=O)c2cc(OC)c(OC)c(OC)c2)cc1/C=C/C(=O)c1ccc(O)cc1,14.2%
14,Cc1nn(-c2ccc([N+](=O)[O-])cc2)c2ncnc(NCCc3ccccc3)c12,65.9%
15,N#Cc1ccc(-n2nnc3ccccc32)cc1C#N,108%
16,Cc1ccc(C(CN(C)C)C(=O)c2ccccc2)cc1 (stereo not given),-31.3% (active)
17,O=c1oc2c([nH]c3ccc4ccccc4c32)c2ccccc12,129%
18,Cc1c(N2CN3C[C@H](C)N4CN(c5c(C)n(C)n(-c6ccccc6)c5=O)CN5C[C@@H](C)N(C2)C3C54)c(=O)n(-c2ccccc2)n1C (stereo not given in full),-14.5% (active)
19,CNC1=C([N+](=O)[O-])C(c2ccc(OC)cc2)C(C#N)=C(c2ccc[nH]2)O1 (stereo not given),93.9%
20,CCOc1ccc(/C=C/C(=O)c2ccccc2)cc1,70.3%
